Test [1] is described as follows: APR_HepG2_CellLoss_72hr: Apredica 72-hour HepG2 Assay for Cell Loss (AID 2282915). The following applies: high-content imaging. Put shortly: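 HepG2 cells exposed 72 h to compound at 0.39–200 uM (10 concentrations, duplicate) in 0.5% DMSO. Fixed with 3.7% formaldehyde and Hoechst 33342-stained. Imaged at 20x; nuclear count gives cell number, fitted bidirectionally versus DMSO.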

Test [2] in a line: APR_HepG2_P-H2AX_72hr: Apredica 72-hour HepG2 Assay for H2AX Phosphorylation (AID 2282916).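 Also: phospho-histone H2A.x immunostain intensity per cell marking DNA damage.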 The settings on record: imaging, actives raise or lower the signal. Put shortly:
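HepG2 human liver cells were exposed for 72 hr to compounds at 0.39–200 uM (10 concentrations, duplicate per plate) in 0.5% v/v DMSO. Fixed, permeabilized cells were immunolabeled for phospho-histone H2A.x with Hoechst 33342 and imaged by HCS fluorescence; bidirectional fit versus DMSO.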

Test [3] is described as follows: APR_HepG2_MitoMembPot_72hr: Apredica 72-hour HepG2 Assay for Mitochondrial Membrane Potential (AID 2282917). The settings on record: imaging, actives raise or lower the signal. Put shortly: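 HepG2 cells dosed 72 hr with compound at 0.39–200 uM in duplicate, 0.5% v/v DMSO final. Mitochondria stained with 250 nM MitoTracker Red CMXRos for 30 min before formaldehyde fixation, imaged by high-content fluorescence; bidirectional fit versus DMSO.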

Test [4] in a line: APR_HepG2_MitoticArrest_72hr: Apredica 72-hour HepG2 Assay for Mitotic Arrest (AID 2282918). The settings on record: high-content imaging, actives raise or lower the signal. The gist of the method:
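HepG2 cells treated 72 h at 0.39–200 uM, 0.5% DMSO final; formaldehyde-fixed, stained with Hoechst 33342 and phospho-histone H3 antibody, imaged by high-content fluorescence; bidirectional fit versus DMSO.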

Test [5] can be described thus: APR_HepG2_MicrotubuleCSK_72hr: Apredica 72-hour HepG2 Assay for Microtubule CSK Stabilty (AID 2282919). The following applies: HepG2 microtubule cytoskeleton, high-content imaging, actives raise or lower the signal. Put shortly:
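HepG2 cells were exposed 72 hr to compound at 0.39–200 uM in duplicate (0.5% DMSO final), then fixed and permeabilized. Alpha-tubulin immunofluorescence was imaged by high-content microscopy, with bidirectional fitting against DMSO and taxol as positive control.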

A short description of test [6]: APR_HepG2_P-H2AX_24hr: Apredica 24-hour HepG2 Assay for H2AX Phosphorylation (AID 2282920). The following applies: high-content imaging, actives raise or lower the signal. The gist of the method:
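HepG2 cells dosed 24 h at 0.39–200 uM (10 points, duplicate, 0.5% DMSO final). Formaldehyde-fixed and permeabilized, then immunostained for phospho-H2A.x with Hoechst. Fluorescence quantified by high-content imaging, fitted bidirectionally versus DMSO.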

Test [7] can be described thus: APR_HepG2_StressKinase_72hr: Apredica 72-hour HepG2 Assay for Stress Kinase (AID 2282921). The following applies: HepG2 stress kinase (phospho-c-Jun) imaging, actives raise or lower the signal. Put shortly:
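Cells were exposed for 72 h to ten concentrations (0.39–200 uM, duplicate) at 0.5% v/v DMSO final, then fixed with 3.7% formaldehyde, permeabilized and immunostained for phospho-c-Jun (Cy3 secondary) with Hoechst nuclear counterstain.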

Test [8] can be described thus: APR_HepG2_StressKinase_24hr: Apredica 24-hour HepG2 Assay for Stress Kinase (AID 2282922). The settings on record: HepG2 stress kinase (phospho-c-Jun) imaging, actives raise or lower the signal. The gist of the method:
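HepG2 cells exposed 24 h to 0.39–200 uM compound in duplicate (0.5% v/v DMSO final). Cells fixed in 3.7% formaldehyde, permeabilized and immunostained for phospho-c-Jun; read by high-content fluorescence imaging, fitted bidirectionally against DMSO.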

Test [9] is described as follows: APR_HepG2_p53Act_72hr: Apredica 72-hour HepG2 Assay for p53 Activation (AID 2282923).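 Also: average cellular p53 protein immunofluorescence intensity in HepG2 cells.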 The following applies: high-content imaging, actives raise or lower the signal. Put shortly:
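Cells were dosed for 72 hr with compounds at 0.39–200 uM in duplicate (final DMSO 0.5% v/v), then fixed in 3.7% formaldehyde, permeabilized with Triton X-100 and immunostained for p53 (Cy5) with Hoechst 33342 nuclear counterstain.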

A short description of test [10]: APR_HepG2_MitoMass_72hr: Apredica 72-hour HepG2 Assay for Mitochondrial Mass (AID 2282924).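 Also: MitoTracker Red CMXRos stain intensity per cell imaged as mitochondrial mass.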 The following applies: high-content imaging, actives raise or lower the signal. The gist of the method:
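HepG2 cells dosed 72 hr at 0.39–200 uM (0.5% DMSO), in duplicate. MitoTracker Red CMXRos 250 nM loaded 30 min before formaldehyde fixation; high-content fluorescence imaging, bidirectional fit versus DMSO.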

Test [11] in a line: APR_HepG2_NuclearSize_72hr: Apredica 72-hour HepG2 Assay for Nuclear Size (AID 2282925). The following applies: high-content imaging, actives raise or lower the signal. The gist of the method:
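HepG2 cells dosed 72 h at 0.39–200 uM (10 concentrations, duplicate) in 0.5% v/v DMSO final. Fixed, Hoechst 33342-stained nuclei imaged; nuclear diameter measured by automated image analysis. Bidirectional fit versus DMSO.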

Test [12] is described as follows: ATG_CRE_CIS: Attagene CIS-FACTORIAL HepG2 Assay for human cAMP Responsive Element (CRE) binding protein 3 (AID 2282926). The following applies: HepG2 CRE cis-reporter, Attagene multiplexed mRNA; actives raise or lower the signal. Put shortly: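 HepG2 cells transiently transfected with cis-element-driven multiple reporter transcription units; CRE reporter mRNA measured 24 h after dosing by RT-PCR, 6-FAM labelling, HpaI digestion and capillary electrophoresis. Bidirectional fit versus DMSO baseline.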

The target of test [13] is CCAAT/enhancer-binding protein beta (Homo sapiens) (UniProt P17676). In words: ATG_C_EBP_CIS: Attagene CIS-FACTORIAL HepG2 Assay for human CCAAT/Enhancer Binding Protein (C/EBP) beta (AID 2282927). The following applies: HepG2 Attagene cis-factorial transcription factor reporter; actives raise or lower the signal. Put shortly: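 Transiently transfected HepG2 (MRTU library, endogenous TF-driven promoters); 24 h dosing; total RNA → oligo(dT) RT → PCR → 6-FAM primer extension → HpaI digest → CE; fit bidirectionally vs DMSO.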
Chain of CCAAT/enhancer-binding protein beta (Homo sapiens) (P17676 whole entry, looked up): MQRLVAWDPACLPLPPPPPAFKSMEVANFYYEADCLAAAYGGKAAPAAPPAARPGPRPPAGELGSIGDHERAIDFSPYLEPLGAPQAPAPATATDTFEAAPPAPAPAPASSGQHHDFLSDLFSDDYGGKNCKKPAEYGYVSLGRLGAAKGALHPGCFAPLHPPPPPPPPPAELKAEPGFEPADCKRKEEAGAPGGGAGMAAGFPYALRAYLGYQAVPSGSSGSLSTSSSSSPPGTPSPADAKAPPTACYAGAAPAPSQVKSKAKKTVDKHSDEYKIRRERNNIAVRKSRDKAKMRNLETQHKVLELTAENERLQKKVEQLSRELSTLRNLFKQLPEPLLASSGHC

The nature of test [14]: ATG_CMV_CIS: Attagene CIS-FACTORIAL HepG2 Assay for human CMV (Internal Marker) (AID 2282928).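 Also: endpoint acts as a background internal control marker rather than a target.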 The following applies: HepG2 CMV promoter reporter, transcription factor profiling; actives raise or lower the signal. The gist of the method:
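Cell system: HepG2, transiently transfected multiple reporter units under cis promoters. Exposure: 24 h. Detection: RT-PCR, FAM labeling, HpaI digestion, capillary electrophoresis. Analysis: bidirectional, DMSO baseline.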

Test [15] in a line: ATG_DR4_LXR_CIS: Attagene CIS-FACTORIAL HepG2 Assay for human Liver X Receptor (LXR), DR4 submotif (AID 2282929). The settings on record: HepG2 Attagene DR4 cis-reporter, mRNA transcription; actives raise or lower the signal. The gist of the method:
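Transiently transfected HepG2 liver cells; cis-regulated reporters; 24 h dosing. RT-PCR plus CE read-out of reporter mRNA. DMSO baseline, bidirectional curve fitting.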

Test [16] has as its target Aryl hydrocarbon receptor (Homo sapiens) (UniProt P35869). In words: ATG_Ahr_CIS: Attagene CIS-FACTORIAL HepG2 Assay for human Aryl Hydrocarbon Receptor (Ahr) (AID 2282930). The following applies: HepG2 AhR cis-factorial reporter transcription; actives raise or lower the signal. Put shortly:
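Read-out: reporter mRNA quantified by RT-PCR with fluorescent primer extension and capillary electrophoresis. Human HepG2 liver cells carried transfected cis-promoter reporter units and were exposed to chemical for 24 h; gain or loss fitted relative to DMSO.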

The nature of test [17]: ATG_AP_1_CIS: Attagene CIS-FACTORIAL HepG2 Assay for human Activator Protein 1 (AP-1) (AID 2282931). The settings on record: HepG2 Attagene cis-factorial AP-1 reporter mRNA; actives raise or lower the signal. The gist of the method:
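We transfected HepG2 cells transiently with a set of cis-regulated reporter transcription units, dosed them for 24 h, and quantified reporter mRNA via RT-PCR and capillary electrophoresis, scoring gain or loss of signal relative to DMSO.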

Test [18] can be described thus: ATG_AP_2_CIS: Attagene CIS-FACTORIAL HepG2 Assay for human Activator Protein 2 (AP-2) (AID 2282932). The following applies: HepG2 AP-2 cis-reporter, Attagene transcription factor profiling; actives raise or lower the signal. Put shortly:
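Multiplexed mRNA reporter assay in HepG2: cis-regulated units report endogenous factor activity after 24 h treatment. Fluorescence from capillary electrophoresis of RT-PCR products gives the signal, with DMSO as baseline.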

Test [19] can be described thus: ATG_BRE_CIS: Attagene CIS-FACTORIAL HepG2 Assay for human Bone Morphogenetic Protein (BMP) Response Element (BRE) (AID 2282933). The settings on record: HepG2 BMP response element reporter, Attagene transcription factor profiling; actives raise or lower the signal. The gist of the method:
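A HepG2 multiplex reporter system measured inducible reporter mRNA 24 h post-dosing. Detection: RT-PCR, 6-FAM primer extension, HpaI digestion, capillary electrophoresis. Activity fitted bidirectionally relative to DMSO.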

In test [20] the target is Retinoic acid receptor alpha (Homo sapiens) (UniProt P10276). Description: ATG_DR5_RAR_CIS: Attagene CIS-FACTORIAL HepG2 Assay for human Retinoic Acid Receptor Alpha (RARE), DR5 submotif (AID 2282934). The settings on record: HepG2 Attagene cis-factorial RARE DR5 reporter, mRNA; actives raise or lower the signal. The gist of the method:
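Read-out: DR5-driven reporter transcript measured by RT-PCR, 6-FAM primer extension, HpaI digest and capillary electrophoresis. Human HepG2 liver cells carry transiently transfected cis-element reporter constructs; dosing lasts 24 h. Gain or loss of signal fitted against DMSO baseline.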

Values joined by “and” are separate entries in the source; they are usually repeats but may differ in a detail not shown here. Equal values may be shown once. A structure can be active in one record and inactive in another. Active and inactive are the calls of the source. The calls were made as follows: active = hit-call score of the fitted dose curve at least 0.9, where 1 is the maximum; inactive = score below 0.9.

Chain of Retinoic acid receptor alpha (Homo sapiens) (P10276 whole entry, looked up): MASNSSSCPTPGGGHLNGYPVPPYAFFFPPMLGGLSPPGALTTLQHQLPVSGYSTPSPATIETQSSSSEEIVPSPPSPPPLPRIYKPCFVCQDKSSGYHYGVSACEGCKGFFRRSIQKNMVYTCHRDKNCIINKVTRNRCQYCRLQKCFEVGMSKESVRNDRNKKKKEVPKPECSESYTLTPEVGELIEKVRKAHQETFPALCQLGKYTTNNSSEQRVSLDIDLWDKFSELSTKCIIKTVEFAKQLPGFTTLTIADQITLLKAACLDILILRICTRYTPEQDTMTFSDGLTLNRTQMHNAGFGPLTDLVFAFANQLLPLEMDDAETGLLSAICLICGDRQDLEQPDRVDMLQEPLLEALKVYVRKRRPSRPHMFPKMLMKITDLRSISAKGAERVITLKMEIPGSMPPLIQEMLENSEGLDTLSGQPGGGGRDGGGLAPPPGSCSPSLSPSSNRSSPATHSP
Chain of Aryl hydrocarbon receptor (Homo sapiens) (P35869 whole entry, looked up): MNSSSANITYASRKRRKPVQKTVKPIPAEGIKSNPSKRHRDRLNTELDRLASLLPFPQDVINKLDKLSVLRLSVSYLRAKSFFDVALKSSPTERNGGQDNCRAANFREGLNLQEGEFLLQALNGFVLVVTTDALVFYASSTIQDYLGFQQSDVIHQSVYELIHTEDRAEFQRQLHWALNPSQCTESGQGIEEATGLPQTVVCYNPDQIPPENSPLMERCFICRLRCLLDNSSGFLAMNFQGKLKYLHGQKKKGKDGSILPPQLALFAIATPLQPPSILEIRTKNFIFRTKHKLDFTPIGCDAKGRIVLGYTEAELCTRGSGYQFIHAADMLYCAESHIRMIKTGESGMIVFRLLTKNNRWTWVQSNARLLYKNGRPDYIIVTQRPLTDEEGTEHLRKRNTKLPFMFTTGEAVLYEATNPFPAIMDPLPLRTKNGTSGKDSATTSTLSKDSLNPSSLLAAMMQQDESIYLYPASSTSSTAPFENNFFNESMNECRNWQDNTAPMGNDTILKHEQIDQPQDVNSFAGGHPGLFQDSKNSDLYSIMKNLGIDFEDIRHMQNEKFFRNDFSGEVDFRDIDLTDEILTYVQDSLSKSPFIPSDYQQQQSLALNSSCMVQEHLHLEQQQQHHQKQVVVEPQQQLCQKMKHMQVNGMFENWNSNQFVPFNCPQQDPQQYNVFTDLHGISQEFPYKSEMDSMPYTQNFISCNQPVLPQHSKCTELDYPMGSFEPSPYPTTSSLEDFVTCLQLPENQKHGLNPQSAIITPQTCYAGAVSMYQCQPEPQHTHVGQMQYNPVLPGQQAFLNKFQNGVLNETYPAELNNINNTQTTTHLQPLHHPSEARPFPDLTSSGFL

The AC50 is the concentration giving half of the maximal activity seen. On to `O=C(Nc1ccccc1)Nc1cnns1`, for which the concentration at half-maximal activity (AC50) is 90.8 µM (active) in [1]; 93.6 µM (active) in test [2]; 91.6 µM (active) in test [4]; 78 µM (active) in test [5]; 50 µM (active) in test [14]; 82.7 µM (active) in test [15]. Also, the AC50 in [17] and in [19] was 50 µM (active) in each case. The outcome in test [3], in [6], in test [7], in test [8], in test [9] and in test [10] was inactive. The result in test [11], in test [12], in test [13], in test [16], in test [18] and in [20] was inactive.

Regarding `CC(C)N(C(=O)COc1nnc(C(F)(F)F)s1)c1ccc(F)cc1`, the AC50 in test [1] was 37.6 µM (active); in [4], 169 µM (active); in test [7], 113 µM (active); in test [12] it was 31.9 µM (active); in [19] it was 34.9 µM (active). Also, the molecule was classed as inactive in [2], in [3], in test [5], in test [6], in test [8] and in [9]. Also, the result in test [10], in test [11], in test [13], in [14], in test [15] and in [16] was inactive. Also, the call in test [18] and in test [20] was inactive.

Consider `O=C(O)C(F)(F)C(F)(F)C(F)(F)C(F)(F)C(F)(F)C(F)(F)C(F)(F)F`, for which the outcome in [2], in [4], in test [5], in test [6], in [7] and in [8] was inactive. Also, the outcome in test [9], in test [10], in [11], in test [12], in [13] and in [14] was inactive. Also, the molecule was called inactive in test [15], in test [16], in test [18] and in [19]. Also, the AC50 in test [3] is 116 µM (active) and 111 µM (active); in test [15] it was 11.5 µM (active).

Turning to `COC(=O)c1ccccc1S(=O)(=O)NC(=O)N(C)c1nc(C)nc(OC)n1`, the call in test [1], in [2], in test [3], in test [4], in test [5] and in test [6] was inactive. Also, the molecule was called inactive in test [7], in [8], in test [9], in test [10], in [11] and in test [12]. The outcome in test [13], in test [14], in test [15], in [16], in test [18] and in test [19] was inactive. For the same molecule, in test [20], the outcome was inactive.

For `Oc1ccc(Cl)cc1Cc1ccccc1`, the AC50 was 112 µM (active) and 122 µM (active) and 34.5 µM (active) in [2]; 116 µM (active) and 35.4 µM (active) and 66.2 µM (active) in test [3]; 111 µM (active) and 62.5 µM (active) in test [5]; 114 µM (active) [middle of 4 runs] in [6]; 113 µM (active) and 122 µM (active) and 34.3 µM (active) in test [7]; 150 µM (active) and 99 µM (active) in [8]. In addition, the AC50 in test [9] is 111 µM (active) and 125 µM (active); in test [10] it was 88 µM (active); in [11], 110 µM (active); in [12] it was 13.4 µM (active); in [13], 8.76 µM (active); in test [14] it was 15.2 µM (active). The AC50 in test [15] was 11.2 µM (active) and 14.2 µM (active) and 13.4 µM (active); in [18] it was 17.6 µM (active); in test [19] it was 9.67 µM (active). Also, the outcome in test [2], in test [3], in test [4], in test [5], in test [6] and in test [7] was inactive. Further, the call in [8], in test [9], in [10], in test [11], in test [12] and in test [13] was inactive. Besides, the call in test [14], in test [15], in [16], in test [18], in test [19] and in test [20] was inactive.

Source of the values: PubChem BioAssay (EPA / NIEHS).
